Results taken from PubChem BioAssay (NCI).
“And” between values parts separate entries of the source, which are not always exact repeats. Equal entries are not always repeated. About 79,000 compounds went through this panel and 15% of them were active in at least one assay; those are over-represented in the sample as a whole. Some compounds were tested as several samples or in several runs, with calls that do not always agree. The source made the active and inactive calls. Cut-off read from the data, not from the text of the source: active = growth inhibition above about 70%; inactive = the rest.

How the values were obtained:
[1] = NCI Yeast Anticancer Drug Screen. Data for the rad50 strain (AID 155);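 note: 0% = growth of vehicle-only cultures of the same strain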; conditions: S. cerevisiae rad50 strain growth inhibition, stronger effect = higher value
Summary of the method: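 Vehicle-treated cultures provide the reference for the growth inhibition reported for compound-exposed, repair-deficient yeast.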

[2] = NCI Yeast Anticancer Drug Screen. Data for the mec2-1 strain (AID 157); conditions: S. cerevisiae mec2-1 strain, stronger effect = higher value
Summary of the method: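 Vehicle-treated cultures served as reference for growth inhibition of compound-exposed mec2-1 yeast.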

[3] = NCI Yeast Anticancer Drug Screen. Data for the sgs1 mgt1 strain (AID 161);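 note: 0% = growth of cultures given vehicle only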; conditions: S. cerevisiae sgs1 mgt1 strain, stronger effect = higher value
Summary of the method: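 Mutant yeast exposed to compound; growth scored against vehicle-only wells.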

[4] = NCI Yeast Anticancer Drug Screen. Data for the cln2 rad14 strain (AID 165);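 note: 0% = growth equal to vehicle treated cultures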; conditions: S. cerevisiae cln2 rad14 strain, stronger effect = higher value
Summary of the method: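 Each compound was tested on cln2 rad14 yeast. Inhibition of growth was calculated against vehicle-exposed controls.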

[5] = NCI Yeast Anticancer Drug Screen. Data for the bub3 strain (AID 167); conditions: S. cerevisiae bub3 mutant strain, stronger effect = higher value
Summary of the method: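 Mutant yeast screening strain plus compound; vehicle-treated cultures serve as the 0% inhibition reference.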

[6] = NCI Yeast Anticancer Drug Screen. Data for the mlh1 rad18 strain (AID 175); conditions: S. cerevisiae mlh1 rad18 strain growth inhibition, stronger effect = higher value
Summary of the method: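 Vehicle-treated cultures served as the reference for growth inhibition in a yeast strain carrying DNA damage repair alterations exposed to each compound.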

[7] = at 5.0 µM (retest, dose inferred, filed as 0.5)
[8] = at 50.0 µM (retest, dose inferred, filed as 5.0)

SMILES | growth inhibition [1, 7] | growth inhibition [1, 8] | growth inhibition ([1]; at 50.0 µM) | growth inhibition [2, 7] | growth inhibition [2, 8] | growth inhibition ([2]; at 50.0 µM) | growth inhibition [3, 7] | growth inhibition [3, 8] | growth inhibition ([3]; at 50.0 µM) | growth inhibition [4, 7] | growth inhibition [4, 8] | growth inhibition ([4]; at 50.0 µM) | growth inhibition [5, 7] | growth inhibition [5, 8] | growth inhibition ([5]; at 50.0 µM) | growth inhibition [6, 7] | growth inhibition [6, 8] | growth inhibition ([6]; at 50.0 µM)
Cc1ccc([PH+](c2ccc(C)cc2)c2ccc(C)cc2)cc1.Cc1ccc([PH+](c2ccc(C)cc2)c2ccc(C)cc2)cc1.[Cl][Hg][Cl] | 98% (active) | 95% (active) | 47.6% (inactive) | 99% (active) | 98% (active) | 97.2% (active) | 99% (active) | 95% (active) | 99.5% (active) | 93% (active) | 96% (active) | 29.3% (inactive) | 98% (active) | 95% (active) | 99.3% (active) | 99% (active) | 94% (active) | 95.9% (active)
CC(C)(C)C(Br)C(=O)NC(N)=O (configuration not stated) | 1% (inactive) | -6% (inactive) | -8% (inactive) | -4% (inactive) | 3% (inactive) | -0.45% (inactive) | 12% (inactive) | -7% (inactive) | -19.4% (inactive) | -6% (inactive) | 2% (inactive) | 82.2% (active) | -3% (inactive) | -3% (inactive) | -12% (inactive) | -2% (inactive) | -8% (inactive) | 16.3% (inactive)
CCC1(C2=CCCCC2)C(=O)NC(=S)NC1=O | -101% (inactive) | 62% (inactive) | 8.05% (inactive) and 60.1% (inactive) | -11% (inactive) | 76% (active) | -3.9% (inactive) and 5.6% (inactive) | 22% (inactive) | 77% (active) | 0.6% (inactive) and 51.5% (inactive) | -14% (inactive) | 62% (inactive) | -32.4% (inactive) and -0.6% (inactive) | 4% (inactive) | 62% (inactive) | 6.05% (inactive) and 34.2% (inactive) | 0% (inactive) | 79% (active) | 25.5% (inactive) and 85% (active)
Oc1cccc[c]1[Hg][Cl] | 99% (active) | 99% (active) | 99.5% (active) | 99% (active) | 100% (active) | 99.7% (active) | 99% (active) | 99% (active) | 99.5% (active) | 100% (active) | 99% (active) | 98.6% (active) | 99% (active) | 99% (active) | 99.5% (active) | 99% (active) | 99% (active) | 99.5% (active)
CC(=O)Oc1cccc2c1CC(C[Se]c1ccccc1)C(=O)O2 (configuration not stated) | 11% (inactive) | 40% (inactive) | 69.9% (inactive) | 8% (inactive) | 35% (inactive) | 35.5% (inactive) | 11% (inactive) | 57% (inactive) | 70.2% (active) | 3% (inactive) | 23% (inactive) | 25.4% (inactive) | -7% (inactive) | 38% (inactive) | 35% (inactive) | 11% (inactive) | 66% (inactive) | 74.2% (active)
COc1ccccc1/C=C(/C)[N+](=O)[O-] | 96% (active) | 99% (active) | 99.5% (active) | 35% (inactive) and 21% (inactive) | 99% (active) and 100% (active) | 99.8% (active) | 34% (inactive) and 55% (inactive) | 99% (active) and 100% (active) | 99.2% (active) | 13% (inactive) and 12% (inactive) | 99% (active) | 99.5% (active) | 34% (inactive) and 27% (inactive) | 99% (active) and 100% (active) | 99.8% (active) | 34% (inactive) and -4% (inactive) | 99% (active) | 99.5% (active)
CCN(CC)C(=S)S | 66% (inactive) | 99% (active) | 48.6% (inactive) and 99.3% (active) | 66% (inactive) | 99% (active) | 28% (inactive) and 99.5% (active) | 58% (inactive) | 99% (active) | 34.9% (inactive) and 99.5% (active) | 8% (inactive) | 99% (active) | 21.3% (inactive) and 98.8% (active) | 65% (inactive) | 99% (active) | 8.05% (inactive) and 99.5% (active) | 75% (active) | 99% (active) | 26.8% (inactive) and 99.5% (active)
O=[N+]([O-])c1ccc([Se]CCBr)c([N+](=O)[O-])c1 | 5% (inactive) | 36% (inactive) | 38.4% (inactive) | 1% (inactive) | 23% (inactive) | 41% (inactive) | 5% (inactive) | 95% (active) | 18.2% (inactive) | 2% (inactive) | 88% (active) | 15.8% (inactive) | -2% (inactive) | 90% (active) | 30.2% (inactive) | 10% (inactive) | 96% (active) | 19.8% (inactive)
CC(=O)C1CCC2C3CCC4=CC(=[N+]5CCCCC5)CCC4(C)C3CCC12C (configuration not stated) | 98% (active) | 74% (active) | 95.4% (active) | 100% (active) | 95% (active) | 96.4% (active) | 97% (active) | 95% (active) | 97.5% (active) | 99% (active) | 87% (active) | 91.7% (active) | 99% (active) | 93% (active) | 93.5% (active) | 99% (active) | 92% (active) | 95.8% (active)
